proKLK7 act: proKLK7 (human) activation, primary screen; activation, % at 7 µM; P49862; AID 652039; purified proKLK7, EDANS-DABCYL substrate fluorescence; 100% is mature enzyme control, 0% vehicle; hit rate 0.9% among 370,000;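 active means activation above the mean of all tested compounds plus 3 SD, computed per campaign excluding outliers beyond control limits, cut at about 13% in these data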
PLCb3 inh: inhibitors of human phospholipase C beta3 | Purified PLC-beta3, fluorogenic substrate, fluorescence | inhibition, % at 12.2 µM | hit rate 0.18% among 370,000 | AID 720704; in the data active means inhibition above about 11%;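 further: 0% = median of compound wells on plate and 100% = full blocker control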
ADAM10 inh: ADAM10 inhibition, QFRET primary screen | inhibition, % at 7 µM | O14672 | recombinant ADAM10, EDANS/DABCYL FRET peptide cleavage, 3 h | AID 720582 | hit rate 0.62% among 370,000;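 active means inhibition above a per-campaign cutoff equal to the mean of compounds falling between control-based bounds plus 3 SD, cut at about 20% in these data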;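 further: 0% = DMSO wells while the 100% control is not disclosed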
ADAM17 inh: ADAM17 inhibition, QFRET primary screen; inhibition, % at 6.95 µM; recombinant ADAM17, EDANS/DABCYL FRET peptide cleavage; P78536; hit rate 0.83% among 370,000;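 active means inhibition above the mean of compounds lying between control limits plus 3 SD, set per campaign, cut at about 8.5% in these data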;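 further: 0% = DMSO-only wells as the low control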
PLCg1 inh: blocks human PLC-gamma1 enzyme activity. hit rate 0.84% among 370,000. purified PLC-gamma1, fluorogenic substrate, fluorescence. inhibition, % at 12.2 µM. P19174; in the data active means inhibition above about 9.5%
HGIII-sPLA2 inh: Inhibits HGIII-sPLA2 liposome hydrolysis, primary screen. Q9NZ20. QFRET BODIPY PC-A2 liposome hydrolysis, fluorescence. inhibition, % at 12.2 µM. hit rate 0.56% among 370,000;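 active means inhibition above mean plus 3 SD of compounds lying within the high and low control bounds, cut at about 19% in these data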;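 further: 0% = median of test compound wells and 100% = no enzyme DMSO wells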
hGIII sPLA2 conf: human GIII-sPLA2 inhibition, confirmation. AID 743280. hit rate 34% among 2,000. recombinant hGIII-sPLA2, BODIPY PC-A2 QFRET fluorescence. shares compounds with HGIII-sPLA2 inh. inhibition, % at 12.2 µM;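 active means mean inhibition across triplicates above the hit cutoff set in the earlier primary screen, cut at about 19% in these data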;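 further: 0% = enzyme with DMSO and 100% = DMSO wells lacking enzyme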
BODIPY interf: counter-screen for HGIII-sPLA2 inhibitors: 535nm fluorescence interference; hit rate 8.5% among 2,000; inhibition, % at 12.2 µM; BODIPY FL product fluorescence interference, QFRET; shares compounds with HGIII-sPLA2 inh;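 active means average inhibition above the solvent-only control mean plus 3 SD, cut at about 6% in these data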;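 further: 0% = DMSO with substrate plus product and 100% = DMSO with substrate alone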
BODIPY interf DR: interferes with 535nm fluorescence in dose response counter-screen | BODIPY FL product fluorescence interference, cell-free | IC50, µM | shares compounds with HGIII-sPLA2 inh | 240 tested, under 10 active;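 active means IC50 at or below 10 µM; inactive means IC50 above 10 µM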
Active calls of the source: *. Shown are actives, neighbours in structure and some others; about 3.4% of the full set was active somewhere.

How did Nc1[nH]c2ccccc2c1C(=O)NC1CC1 do in these assays?
proKLK7 act: 0.0; PLCb3 inh: -6.3; ADAM10 inh: -10.5; ADAM17 inh: -5.2; PLCg1 inh: -8.6; HGIII-sPLA2 inh: 6.2

How did Cc1cccc(NC(=S)NNC(=O)c2nn(C)cc2Cl)c1 do in these assays?
proKLK7 act: 0.1; PLCb3 inh: -3.7; ADAM10 inh: -0.3; ADAM17 inh: -1.3; PLCg1 inh: -0.2; HGIII-sPLA2 inh: 37.4*; hGIII sPLA2 conf: 42.8*; BODIPY interf: 0.6; BODIPY interf DR: >122

How did COC(=O)c1cc(-c2ccc(OC)cc2)n[nH]1 do in these assays?
proKLK7 act: -0.3; PLCb3 inh: -2.4; ADAM10 inh: -4.4; ADAM17 inh: -5.3; PLCg1 inh: -1.6; HGIII-sPLA2 inh: -4.2

What do the screens show for `Cc1ccc(NC(=O)CSc2ncn[nH]2)cc1`?
proKLK7 act: -0.4; PLCb3 inh: 3.6; ADAM10 inh: 4.7; ADAM17 inh: 0.3; PLCg1 inh: -0.3; HGIII-sPLA2 inh: -16.6

Results for Cc1cccc(N2C(=O)CCC2=O)n1 ?
proKLK7 act: 0.1; PLCb3 inh: 1.2; ADAM10 inh: -2.5; ADAM17 inh: -7.7; PLCg1 inh: 1.3; HGIII-sPLA2 inh: 20.5*; hGIII sPLA2 conf: 4.6; BODIPY interf: -5.2

How did COc1ccc2c(c1)[nH]c1c(=O)n(CCCN3CCOCC3)cnc12 do in these assays?
proKLK7 act: -0.5; PLCb3 inh: 1.6; ADAM10 inh: -2.9; ADAM17 inh: -7.1; PLCg1 inh: -1.0; HGIII-sPLA2 inh: 8.8

What do the screens show for `O=C(CSc1cn(CCNC(=O)c2ccccc2F)c2ccccc12)NCC1CCCO1` (configuration not stated)?
proKLK7 act: 0.8; PLCb3 inh: -5.9; ADAM10 inh: -0.1; ADAM17 inh: -4.5; PLCg1 inh: 1.2; HGIII-sPLA2 inh: -0.5

What do the screens show for `Oc1ccccc1/C=N/NC(=S)NCCc1ccccc1`?
proKLK7 act: -58.2; PLCb3 inh: -167.9; ADAM10 inh: -16.0; ADAM17 inh: -6.1; PLCg1 inh: -113.0; HGIII-sPLA2 inh: 19.6*; hGIII sPLA2 conf: 21.3*; BODIPY interf: 7.3*

Results for CC(C)(C)C(=O)NC(=S)Nc1sc2c(c1C#N)CCCCC2 ?
proKLK7 act: -0.4; PLCb3 inh: -4.0; ADAM10 inh: -8.5; ADAM17 inh: -2.2; PLCg1 inh: 0.0; HGIII-sPLA2 inh: 21.6*; hGIII sPLA2 conf: 17.1; BODIPY interf: 3.7

Results for Cc1cccn2c(=O)c3cc(C(=O)NC4CCCCC4C)n(C)c3nc12 (configuration not stated) ?
proKLK7 act: -3.6; PLCb3 inh: -299.2; ADAM10 inh: -195.3; ADAM17 inh: -65.4; PLCg1 inh: -200.2; HGIII-sPLA2 inh: -7.5

What do the screens show for `O=C(NNC(=S)Nc1ccc(Cl)c(Cl)c1)c1ccccn1`?
proKLK7 act: -0.1; PLCb3 inh: -51.2; ADAM10 inh: 6.3; ADAM17 inh: 6.4; PLCg1 inh: -42.9; HGIII-sPLA2 inh: 32.3*; hGIII sPLA2 conf: 41.8*; BODIPY interf: 6.5*

Results for Oc1ccc2[nH]cc(-c3cccs3)c2c1-c1ccccc1 ?
proKLK7 act: -1.0; PLCb3 inh: -20.1; ADAM10 inh: -3.9; ADAM17 inh: -2.2; PLCg1 inh: -15.0; HGIII-sPLA2 inh: -4.3

How did CCOC(=O)/C(C#N)=C1\C=CN(C)C(C)=N1 do in these assays?
proKLK7 act: -0.2; PLCb3 inh: 2.3; ADAM10 inh: 2.5; ADAM17 inh: 0.3; PLCg1 inh: 4.8; HGIII-sPLA2 inh: 6.2

Assay outcomes: PubChem, The Scripps Research Institute Molecular Screening Center
